Results on 18 compounds are retold here after PubChem BioAssay (NCATS).

The structures appear in SMILES notation. Records with an inconclusive call do not appear. Activity calls are given as the source filed them. The call rests on the fitted dose curve; in most records, active means well fitted curve in the direction sought with a large enough effect; inconclusive means small, poorly fitted or top-dose-only effect, or another doubt; inactive means no such curve, though single readings can be large; an effect the other way counts as inactive or inconclusive.

Assay [1] is described as follows: qHTS of pediatric cancer cell lines to identify multiple opportunities for drug repurposing: Confirmatory screen for BT-37 cells (AID 1347117). Further: potency means the concentration at half of the fitted maximal effect.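 Further: viability measured after 48 h of compound exposure; nearly all actives have a fitted effect of over 55% in size.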 The essentials: (§1)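 Cells (500-1,000/well) rested 5 h, then received compounds for 48 h; metabolically active cells were measured by CellTiter-Glo luminescence. Final concentrations spanned up to 46 µM (MIPE, 11-point) or 0.59 nM-46 µM (NPC, 8-point) in primary screens, 11-point in follow-ups.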

Assay [2] can be described thus: qHTS of pediatric cancer cell lines to identify multiple opportunities for drug repurposing: Confirmatory screen for TC32 cells (AID 1347118).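 Further: cells exposed to compound for 48 h before the read; nearly all actives have a fitted effect of over 65% in size.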 Further: potency means the concentration at half of the fitted maximal effect. The essentials: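 Luminescent CellTiter-Glo read-out of metabolically active TC32 cells after 48 h compound exposure. Primary: MIPE 11-point, 0.78 nM–46 µM; NPC 8-point, 0.59 nM–46 µM. Confirmatory: 11-point dilutions.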
Assay [3] is described as follows: qHTS of pediatric cancer cell lines to identify multiple opportunities for drug repurposing: Confirmatory screen for U-2 OS cells (AID 1347122). Further: nearly all actives have a fitted effect of over 65% in size. Further: potency means the concentration at half of the fitted maximal effect. A digest of the protocol: as §1
Assay [4] is described as follows: qHTS of pediatric cancer cell lines to identify multiple opportunities for drug repurposing: Confirmatory screen for Rh41 cells (AID 1347123). Further: nearly all actives have a fitted effect of over 60% in size. Further: potency means the concentration at half of the fitted maximal effect. The essentials: as §1
Assay [5] can be described thus: qHTS of pediatric cancer cell lines to identify multiple opportunities for drug repurposing: Confirmatory screen for RD cells (AID 1347124).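 Further: cells exposed to compound for 48 h before viability readout; nearly all actives have a fitted effect of over 65% in size.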 Further: potency means the concentration at half of the fitted maximal effect. The essentials: as §1
The nature of assay [6]: qHTS of pediatric cancer cell lines to identify multiple opportunities for drug repurposing: Confirmatory screen for Rh18 cells (AID 1347125). Further: nearly all actives have a fitted effect of over 55% in size. Further: potency means the concentration at half of the fitted maximal effect. The essentials:
as §1

Assay [7] in a line: qHTS of pediatric cancer cell lines to identify multiple opportunities for drug repurposing: Confirmatory screen for Saos-2 cells (AID 1347127). Further: nearly all actives have a fitted effect of over 60% in size. Further: potency means the concentration at half of the fitted maximal effect. The essentials:
as §1

In assay [8] the test system is Zika virus NS2B-NS3 protease. Kind of assay: Primary screen GU AMC qHTS for Zika virus inhibitors (AID 1347154). Further: nearly all actives have a fitted effect of over 70% in size. Further: potency means the concentration at half of the fitted maximal effect. A digest of the protocol: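 Fluorogenic AMC-substrate cleavage by noncovalent NS2B-NS3 protease complex (25 nM, pH 8.0 Tris buffer with Tween 20) followed for 15 minutes at room temperature (~20% conversion). Percent inhibition from ex340/em450 signal change, fitted by 4-parameter Hill equation.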

The subject of assay [9] is Zika virus NS2B-NS3 protease (unlinked complex). Kind of assay: Primary screen GU Rhodamine qHTS for Zika virus inhibitors: Unlinked NS2B-NS3 protease assay (AID 1347159). Further: nearly all actives have a fitted effect of over 60% in size. A digest of the protocol:
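Noncovalent NS2B hydrophilic domain–NS3 protease domain complex (25 nM) preincubated 15 min at room temperature with compounds (up to 114 microM) in 10 mM Tris-HCl pH 8.0, 0.01% Tween 20; 1.5 microM Rhodamine110 substrate added, fluorescence change over 15 min fitted to Hill equation.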

Assay [10] can be described thus: qHTS of pediatric cancer cell lines to identify multiple opportunities for drug repurposing: Confirmatory screen for MG 63 (6-TG R) cells (AID 1347119). Further: nearly all actives have a fitted effect of over 55% in size. Further: potency means the concentration at half of the fitted maximal effect. A digest of the protocol: as §1
Assay [11] is described as follows: qHTS of pediatric cancer cell lines to identify multiple opportunities for drug repurposing: Confirmatory screen for control Hh wild type fibroblast cells (AID 1347121). Further: nearly all actives have a fitted effect of over 70% in size. Further: potency means the concentration at half of the fitted maximal effect. The essentials:
as §1

Assay [12] is described as follows: qHTS of pediatric cancer cell lines to identify multiple opportunities for drug repurposing: Confirmatory screen for Rh30 cells (AID 1347126). Further: nearly all actives have a fitted effect of over 55% in size. Further: potency means the concentration at half of the fitted maximal effect. The essentials:
as §1

The nature of assay [13]: qHTS of pediatric cancer cell lines to identify multiple opportunities for drug repurposing: Confirmatory screen for SK-N-SH cells (AID 1347129).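 Further: cells exposed to compound for 48 h before viability read; nearly all actives have a fitted effect of over 60% in size.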 Further: potency means the concentration at half of the fitted maximal effect. A digest of the protocol:
as §1

A short description of assay [14]: qHTS of pediatric cancer cell lines to identify multiple opportunities for drug repurposing: Confirmatory screen for OHS-50 cells (AID 1347128). Further: potency means the concentration at half of the fitted maximal effect. A digest of the protocol: as §1
In assay [15] the test system is Zika virus NS2B-NS3 protease (unlinked complex). In words: Confirmatory screen GU AMC qHTS for Zika virus inhibitors (AID 1347153). Further: nearly all actives have a fitted effect of over 70% in size. A digest of the protocol: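 Noncovalent NS2B hydrophilic domain/NS3 protease complex (25 nM) in 10 mM Tris-HCl pH 8.0, 0.01% Tween 20 was preincubated 15 min at room temperature with compounds. Then 10 µM AMC substrate (Km 18.3 µM) was added; fluorescence was read over 15 min and fitted to a 4-parameter Hill equation.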

Consider `NCC(=O)Nc1ccc(-n2nc(C(F)(F)F)cc2-c2ccc3c(ccc4ccccc43)c2)cc1`, for which the Potency in assay [1] was 2.93 µM (active); in assay [2], 1.47 µM (active); in assay [3], 0.0261 µM (active); in assay [4], 7.37 µM (active); in [5], 5.22 µM (active); in [6], 2.61 µM (active). Further, the Potency in [7] is 3.29 µM (active). Moreover, the Potency result in [8] and in [9] was “inactive” throughout.
Regarding `Cc1ccc2nc(NC(=O)CSc3nc4c(c(=O)n3-c3ccccc3)SCC4)sc2c1`, the Potency was 8.27 µM (active) in assay [2], 5.22 µM (active) in [10], 14.7 µM (active) in [11] and 20.8 µM (active) in assay [4]. The Potency entry in assay [6], in assay [12] and in [7] was “inactive” in each case.
Regarding `C=CC(=O)N1CCC[C@@H](n2nc(-c3ccc(Oc4ccccc4)cc3)c3c(N)ncnc32)C1`, the Potency was 7.37 µM (active) in [2] and 10.4 µM (active) in assay [12]. In addition, the Potency result in assay [11] and in assay [5] was “inactive” throughout.
In the case of `CC(C)C[C@H](NC(=O)CNC(=O)c1cc(Cl)ccc1Cl)B(O)O`, the Potency result in assay [2] and in [8] was “inactive” each time. The values for the Potency in assay [5], in assay [6] and in assay [13] were 0.465 µM (active), 0.369 µM (active) and 0.418 µM (active), respectively.
Take `COc1cc(=C2C=c3ccccc3=N2)[nH]c1=Cc1[nH]c(C)cc1C`: the Potency was 7.37 µM (active) in assay [1]; 7.37 µM (active) in assay [2]; 17.4 µM (active) in assay [12]; 8.27 µM (active) in assay [7]; 1.24 µM (active) in assay [13]. The Potency entry in [8] is “inactive”.
Regarding `CN1CCN(c2cc(C(=O)Nc3ccc4c(c3)-c3c(c(C(N)=O)nn3-c3ccc(F)cc3)CC4)c(Cl)cn2)CC1`, the Potency was 20.8 µM (active) in assay [1]; 20.8 µM (active) in assay [2]; 14.7 µM (active) in [4]; 26.1 µM (active) in [6]; 0.465 µM (active) in assay [12]; 23.3 µM (active) in assay [14]. Moreover, the Potency in assay [13] was 20.9 µM (active). Also, in [8], the Potency entry is “inactive”.
On to `Cc1cnc(-c2cnc(NCCNc3ccc(C#N)cn3)nc2-c2ccc(Cl)cc2Cl)[nH]1`, for which the Potency result in assay [1], in assay [11], in assay [5], in assay [6], in [12] and in assay [7] was “inactive” in each case. In addition, in assay [8], the Potency entry was “inactive”. For the same compound, the Potency in assay [10] was 0.737 µM (active).
`COC(=O)c1ccc2c(C(=Nc3ccc(N(C)C(=O)CN4CCN(C)CC4)cc3)c3ccccc3)c(O)[nH]c2c1`: the Potency is 18.5 µM (active) in assay [2]; 3.29 µM (active) in assay [10]; 26.1 µM (active) in assay [6]; 16.5 µM (active) in assay [12]; 14.7 µM (active) in assay [14]. Moreover, the Potency result in assay [11], in [8] and in assay [9] was “inactive” each time.
Take `CC(C)(C)c1cc(NC(=O)Nc2ccc(-c3cn4c(n3)sc3cc(OCCN5CCOCC5)ccc34)cc2)no1`: the Potency was 18.5 µM (active) in assay [1], 3.29 µM (active) in assay [2], 16.5 µM (active) in assay [14] and 20.9 µM (active) in assay [13]. The Potency entry in [8] and in assay [9] was “inactive” in each case.
For the compound `Cc1nc2ccc(CN(C)c3ccc(C(=O)N[C@@H](CCC(=O)O)C(=O)O)s3)cc2c(=O)[nH]1`, in assay [2], the Potency is 0.0522 µM (active). Further, the Potency result in assay [4], in assay [6], in assay [7], in assay [14], in assay [13] and in [8] was “inactive” throughout.
`CC=C1NC(=O)[C@H]2CSSCCC=C[C@H](CC(=O)N[C@H](C(C)C)C(=O)N2)OC(=O)[C@H](C(C)C)NC1=O`: in assay [2], the Potency was 14.7 µM (active). For the same compound, the Potency entry in assay [11], in assay [3], in assay [4], in [6], in assay [12] and in assay [14] was “inactive” throughout. Also, the Potency result in [13] and in assay [8] was “inactive” each time.
On to `Nc1ccn([C@@H]2O[C@H](CO)[C@H](O)C2(F)F)c(=O)n1`, for which the Potency in [1] was 0.0074 µM (active); in assay [10] it was 2.33 µM (active); in [4], 0.0522 µM (active); in [6], 2.93 µM (active); in assay [12], 5.85 µM (active). The Potency entry in [3], in assay [13] and in [8] was “inactive” each time.
Regarding `CN(c1ncccc1CNc1nc(Nc2ccc3c(c2)CC(=O)N3)ncc1C(F)(F)F)S(C)(=O)=O`, the Potency in [1] is 7.37 µM (active); in [7], 8.27 µM (active); in assay [14] it was 5.85 µM (active); in assay [13], 3.72 µM (active). Also, the Potency result in assay [11], in assay [6] and in [8] was “inactive” in each case.
As to `CCC(=C(c1ccccc1)c1ccc(OCCN(C)C)cc1)c1ccccc1`, the Potency was 20.8 µM (active) in [2] and 18.5 µM (active) in [7]. The Potency entry in [11], in [4], in assay [12] and in assay [8] was “inactive” each time.
As for `Cc1cc(N2CCOCC2)cc2[nH]c(-c3c(NC[C@@H](O)c4cccc(Cl)c4)cc[nH]c3=O)nc12`, the Potency was 0.465 µM (active) in assay [2]; 0.329 µM (active) in assay [10]; 7.37 µM (active) in assay [3]; 0.657 µM (active) in [4]; 3.29 µM (active) in assay [6]; 0.293 µM (active) in assay [12]. Also, the Potency in [7] was 3.69 µM (active); in assay [14], 3.29 µM (active); in assay [13], 3.72 µM (active); in assay [8], 17.1 µM (active). Also, in assay [15], the Potency entry was “inactive”.
Take `CN(C)CC(C)(C)CNc1nn2c(-c3ccccc3)nnc2cc1C1CCC1`: in assay [2], the Potency is 18.5 µM (active). Also, the Potency entry in assay [10], in [11], in assay [5], in assay [6], in assay [7] and in [14] was “inactive” throughout. The Potency entry in assay [13], in [8] and in assay [9] was “inactive” each time.
As for `CN(C)CCCN=c1c2ccccc2n(C)c2[nH]c(=O)n(C)c(=O)c12`, the Potency in assay [1] is 18.5 µM (active); in assay [4], 23.3 µM (active). The Potency entry in assay [10], in [11], in assay [7], in [13] and in assay [8] was “inactive” throughout.
Turning to `COc1ccc(-n2nc(C(N)=O)c3c2C(=O)N(c2ccc(N4CCCCC4=O)cc2)CC3)cc1`, the Potency entry in assay [1], in assay [10], in [11], in assay [6], in assay [7] and in [14] was “inactive” each time. In addition, the Potency result in [13], in assay [8] and in [9] was “inactive” in each case. Moreover, the Potency is 0.233 µM (active) in assay [4], 1.31 µM (active) in assay [5] and 0.147 µM (active) in assay [12].
